Measurements taken from PubChem BioAssay (NCI).
About 83,000 compounds went through this panel and 20% of them were active in at least one assay; those are over-represented in the sample as a whole.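 Interpretation: 100, growth as untreated; towards 0, rising growth inhibition; 0, no net growth; 0 to -100, cell death. Compounds scoring below 10 were considered active.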 Values without a mark were called inactive. The source made the active and inactive calls.

Assays:
Assay in all cases: NCI-60 one-dose screen, 48 h (100 = growth as untreated, 0 = no growth, -100 = all killed)
Details in all cases: 10 µM unless noted
NCI-H23 lung = system: NCI-H23 lung
NCI-H226 lung = system: NCI-H226 lung
NCI-H322M lung = system: NCI-H322M lung
HOP-62 NSCLC = system: HOP-62 NSCLC
NCI-H460 lung = system: NCI-H460 lung
HOP-92 NSCLC = system: HOP-92 NSCLC
NCI-H522 lung = system: NCI-H522 lung
A549/ATCC NSCLC = system: A549/ATCC NSCLC
786-0 renal = system: 786-0 renal
COLO 205 colon = system: COLO 205 colon
DU-145 prostate = system: DU-145 prostate
K-562 leukemia = system: K-562 leukemia
MALME-3M melanoma = system: MALME-3M melanoma
MDA-MB-231 breast = system: MDA-MB-231 breast
SF-268 CNS = system: SF-268 CNS
SF-295 CNS = system: SF-295 CNS
SF-539 CNS = system: SF-539 CNS
UACC-257 melanoma = system: UACC-257 melanoma
M14 melanoma = system: M14 melanoma
RXF 393 renal = system: RXF 393 renal

SMILES | growth (NCI-H23 lung) | growth (NCI-H226 lung) | growth (NCI-H322M lung) | growth (HOP-62 NSCLC) | growth (NCI-H460 lung) | growth (HOP-92 NSCLC) | growth (NCI-H522 lung) | growth (A549/ATCC NSCLC) | growth (786-0 renal) | growth (COLO 205 colon) | growth (DU-145 prostate) | growth (K-562 leukemia) | growth (MALME-3M melanoma) | growth (MDA-MB-231 breast) | growth (SF-268 CNS) | growth (SF-295 CNS) | growth (SF-539 CNS) | growth (UACC-257 melanoma) | growth (M14 melanoma) | growth (RXF 393 renal)
COc1cc2nc(Cc3ccc(C)cc3)[nH]c(=O)c2cc1OC | 105% | 95.9% | 236% | 104% | 107% | 69.1% | 92.8% | 49.3% | 103% | 123% | 100% | 94.3% | 277% | 98.8% | 105% | 121% | 104% | 105% | 113% | –
CN1CCN(C(=O)OCc2nc3c(N4CCOCC4)nc(-c4ccccc4)nc3n2C)CC1 | -77.1% (active) | -66.7% (active) | 58.2% | 4.63% (active) | -46.9% (active) | -63.5% (active) | -35.3% (active) | 6.44% (active) | -83.3% (active) | -53% (active) | -83.5% (active) | 2.72% (active) | -93.9% (active) | -86.2% (active) | -50.2% (active) | 47.9% | -99.6% (active) | -49.5% (active) | -73.5% (active) | –
Nc1nnc2cc(Cl)ccc2n1 | 110% | 92% | 94.5% | 115% | 115% | 65.6% | 94.7% | 108% | 129% | 103% | 105% | 83.9% | 126% | 96.9% | 112% | 140% | 111% | 127% | 113% | –
COc1cc(-c2cc(=O)oc3cc(O)ccc23)cc(OC)c1OC | 88.1% | 87.3% | 96.7% | 87.6% | 69.5% | 54.2% | 80.2% | 90.1% | 99.7% | 99.4% | 96.3% | 66.2% | 90.1% | 89.3% | 88.7% | 93.4% | 93.4% | 99.3% | 98.3% | –
COc1nc(N)nc(-n2c(-c3ccc(C)cc3)nc3ccccc32)c1NCc1ccc(C)cc1 | 95.6% | 89% | 90.2% | 86.5% | 105% | 78.2% | 79.9% | 78.4% | 90.3% | 108% | 103% | 87.2% | 105% | 80.4% | 94.9% | 92.8% | 98.3% | 100% | 95.6% | –
O=C(CN1CCOCC1)Nc1ccc2ncnc(Nc3ccc(Oc4cccc(F)c4)c(Cl)c3)c2c1 | 96.7% | 89.8% | 20.1% | 84.9% | 80.2% | 67.4% | 20.7% | 66.3% | 74.3% | 91.7% | 48.3% | 56.8% | 88.3% | 74.3% | 70.9% | 84.2% | 85% | 89.1% | 74.5% | –
O=C1OC(=O)C2C1CC=CC2c1ccccc1 (configuration not stated) | 84.7% | 90.6% | 102% | 78.8% | 75.5% | 85.3% | 93.6% | 88% | 94.9% | 93.7% | 94% | – | 78.8% | 93.7% | 91.1% | 95.8% | 88.3% | 107% | 97.4% | 102%
O=C(CNCCO)Nc1ccc2ncnc(Nc3ccc(OCc4cccc(F)c4)c(Cl)c3)c2c1 | 98.9% | 93.8% | 33.4% | 87% | 88.7% | 55.8% | 46.3% | 71.6% | 69.6% | 96% | 61.6% | 27.8% | 98.2% | 87.7% | 78.1% | 95% | 87.8% | 101% | 93.4% | –
